Laboratory results as given in PubChem BioAssay (NCI).
Compounds without any hit were thinned out: in the full panel of roughly 79,000, 15% have a hit. No stated cut-off is given here; in the data, active means growth inhibition above about 70%; inactive means the rest.

What was measured:
[1] = NCI Yeast Anticancer Drug Screen. Data for the rad50 strain (AID 155);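 further: 0% = growth of vehicle-only cultures of the same strain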; settings: S. cerevisiae rad50 strain growth inhibition; at 50.0 µM; stronger effect = higher value
Method in brief: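 Growth of the mutant yeast was measured after compound exposure and referenced to vehicle-treated cultures.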

[2] = NCI Yeast Anticancer Drug Screen. Data for the mec2-1 strain (AID 157); settings: S. cerevisiae mec2-1 strain, at 50.0 µM, stronger effect = higher value
Method in brief: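 Growth inhibition is read against vehicle-treated controls after compound exposure of the mec2-1 yeast strain, which is defective in DNA damage repair or cell cycle control.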

[3] = NCI Yeast Anticancer Drug Screen. Data for the sgs1 mgt1 strain (AID 161);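 further: 0% = growth of cultures given vehicle only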; settings: S. cerevisiae sgs1 mgt1 strain, at 50.0 µM, stronger effect = higher value
Method in brief: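 Percent growth inhibition was derived by comparing compound-exposed mutant yeast with vehicle-exposed cultures. The strain carries alterations in DNA damage repair.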

[4] = NCI Yeast Anticancer Drug Screen. Data for the cln2 rad14 strain (AID 165);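 further: 0% = growth equal to vehicle treated cultures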; settings: S. cerevisiae cln2 rad14 strain, at 50.0 µM, stronger effect = higher value
Method in brief: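 Growth inhibition, relative to vehicle-treated controls, is the read-out. The test organism is a yeast strain with defined genetic alterations, cln2 rad14.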

[5] = NCI Yeast Anticancer Drug Screen. Data for the bub3 strain (AID 167); settings: S. cerevisiae bub3 mutant strain, at 50.0 µM, stronger effect = higher value
Method in brief: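 Whole-cell yeast assay. The mutant strain was incubated with compounds, and growth inhibition was determined by comparison with vehicle-treated cells.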

[6] = NCI Yeast Anticancer Drug Screen. Data for the mlh1 rad18 strain (AID 175); settings: S. cerevisiae mlh1 rad18 strain growth inhibition; at 50.0 µM; stronger effect = higher value
Method in brief: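 Cells of a genetically altered yeast strain, deficient in DNA damage repair, were treated with compound. Their growth was then compared with that of vehicle-treated cultures to give inhibition.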

Measured: growth inhibition

O=C(O)CCc1c(-c2ccccc2)c(-c2ccccc2)c2n1CCC2
inactive: [1] 49.5% | [2] 41% | [3] 56.5% | [4] -12.6% | [5] 33.9% | [6] 48.9%

CC(NC(=O)c1ccccc1)c1ccc[nH]1 (stereo not given)
inactive: [1] 8.75% | [2] -9.2% | [3] 0.05% | [4] -15.2% | [5] -25.6% | [6] -0.15%

CCOc1ccc(NC(=S)NC=C(C#N)C#N)cc1
inactive: [1] -17.8% | [2] -12.6% | [3] -9.55% | [4] -4.9% | [5] 7.75% | [6] -5.75%

CCC(=O)O[C@@H]1C2C(OC(C)=O)C34COC(C)([C@@H]3C3C(C[C@]3(C)OC(C)=O)[C@@H](OC(=O)c3ccccc3)C4=O)[C@H](OC(C)=O)[C@@]2(OC(C)=O)C[C@@H]1C (stereo not given in full)
inactive: [1] 4.2% | [2] -6.65% | [3] 4.85% | [4] 0.45% | [5] 9.95% | [6] 4.35%

O=C(O)CN1C(=O)/C(=C\c2ccc3ccccc3n2)SC1=S
inactive: [1] 1.9% | [2] 18.9% | [3] 2.85% | [4] -14.1% | [5] 0.4% | [6] 20.6%

C[N+](C)(C)CC(=O)NN
inactive: [1] 10.1% | [2] -0.8% | [3] -21.7% | [4] -17.6% | [5] -18% | [6] 38.6%

CCCCC(O)(CCCC)C(C)(C)C
inactive: [1] 3.7% | [2] 4.05% | [3] 0.6% | [4] -30.9% | [5] -0.2% | [6] 9.3%

O=C(CCN1CCOCC1)c1csc2ccccc12
inactive: [1] 27.6% | [2] 36.9% | [3] 12.9% | [4] 14.9% | [5] -5.35% | [6] 17.8%

CCCCNS(=O)(=O)c1cc(C(=O)O)cc(C(=O)O)c1
inactive: [1] 2.55% | [2] -7% | [3] 4.25% | [4] -33.9% | [5] 2.75% | [6] -1.7%

CCCCCCCCCCCCCCCC/C(=C\c1ccc2ccccc2c1)[N+](=O)[O-]
inactive: [1] -29.2% | [2] -10.7% | [3] -24.6% | [4] -38.3% | [5] -1.75% | [6] -10%

CC(=O)c1nc(C#N)c(N)o1
inactive: [1] 1.9% | [2] -3.55% | [3] -17.7% | [4] 20.8% | [5] -20.2% | [6] -23.4%

COc1ccc(NC(=O)NCc2ccc(C)c(C)c2)cc1
inactive: [1] -0.8% | [2] 38.8% | [3] 22.3% | [4] -3.05% | [5] 20.1% | [6] 35%

COc1cc2c(c(OC)c1OC)CCCC2=O
inactive: [1] 0.2% | [2] -10.4% | [3] -4.5% | [4] -130% | [5] -4.7% | [6] -4.9%

Cc1cccc(C(=O)O)c1-c1c(C)cccc1C(=O)O
inactive: [1] 13.3% | [2] -5.95% | [3] -6.8% | [4] 3.05% | [5] 0.8% | [6] 12.9%

COc1ccc(C2=C/C(=C/c3ccc(N(CCC#N)CCC#N)cc3)C(=O)O2)cc1
inactive: [1] -75.2% | [2] -6.2% | [3] -16.4% | [4] -18.2% | [5] -3.05% | [6] -22.8%

CCOC(=O)Nc1c(O)cccc1N1CCOCC1
inactive: [1] -14.1% | [2] 6.65% | [3] 25.9% | [4] -12.1% | [5] 7.4% | [6] -1.25%

CCN(CC)c1ccc(/C=C2\SC(=S)NC2=O)cc1
inactive: [1] 2.95% | [2] 4.65% | [3] 27.6% | [4] 9.95% | [5] 9.35% | [6] 7.75%

O=C1c2ccccc2C(=Cc2cccnc2)c2ccccc21
inactive: [1] 35.3% | [2] 31.9% | [3] 30.1% | [4] 20.2% | [5] 55.1% | [6] 40.7%

O=C(CCn1ccnc1[N+](=O)[O-])NCCCn1ccnc1[N+](=O)[O-]
inactive: [1] -24.1% | [2] -2.15% | [3] -42.4% | [4] -1% | [5] -34.4% | [6] -52.2%

Cc1ccc2nc(CN(CCO)CCO)cc(=O)n2c1
inactive: [1] 34.4% | [2] 4.95% | [3] 40.5% | [4] 4% | [5] 26.6% | [6] 28.4%

CCc1ccc(C(=O)O)o1
inactive: [1] -9% | [2] -12.1% | [3] -7.35% | [4] 7.8% | [5] 12.7% | [6] 12.3%

CCOC(=O)CCC1(C(=O)OCC)CCCC1=O (stereo not given)
inactive: [1] -12.9% | [2] -21.3% | [3] -27.4% | [4] -9.7% | [5] 10.6% | [6] -19.3%

CN(C)c1ccc(/C=C/C=C(/C#N)c2ccccc2)cc1
inactive: [1] 14.8% | [2] 8.5% | [3] 2.9% | [4] 32.2% | [5] 24.3% | [6] 2.65%

CCC(COC(=O)C(c1ccccc1)c1ccccc1)NC1CCCCC1 (stereo not given)
inactive: [1] 27.4% | [2] 14.3% | [3] 44.8% | [4] 14.8% | [5] 6.45% | [6] 27.6%

O=C(O)CCC(=O)CC1CCCCC1
inactive: [1] 36.3% | [2] 15.9% | [3] 10.2% | [4] 39.1% | [5] -8.45% | [6] 28.2%

CCCCOc1ccc(CCOC(C)=O)cc1
inactive: [1] 6.5% | [2] -14.4% | [3] 1.7% | [4] -25.3% | [5] -15% | [6] -20.8%

COc1cc([N+](=O)[O-])ccc1NC(=O)c1cccc([N+](=O)[O-])c1C(=O)O
inactive: [1] 5% | [2] 20.6% | [3] 42.8% | [4] -9.5% | [5] -16.8% | [6] 24.6%

COC(=O)Nn1c(C)c(C(=O)Nc2ccc(OC)cc2)c(C(=O)OC)c1C
inactive: [1] 32.6% | [2] -16% | [3] 14.3% | [4] 2.8% | [5] 10.2% | [6] 21.6%

Cc1cc(N=Nc2ccc(O)c3ncccc23)c2ccccc2n1
inactive: [1] 9.5% | [2] 6.85% | [3] 22.8% | [4] -4.9% | [5] 18% | [6] 19.1%

c1cnc2c(c1)-n1cccc1C1(CCOCC1)NN2
inactive: [1] -73.5% | [2] -30.2% | [3] -54.5% | [4] -11.3% | [5] -13.3% | [6] -40.9%

COc1cc2cccc(N=Cc3cccc(OC)c3OC(C)C)c2cc1OC
inactive: [1] -20.9% | [2] -13.2% | [3] 11.6% | [4] 16.1% | [5] -4.6% | [6] -8.6%

O=C(O)/C(=C\c1ccccc1[N+](=O)[O-])c1ccc(Cl)cc1
inactive: [1] -0.2% | [2] -14.1% | [3] -2.3% | [4] -46.8% | [5] -8.95% | [6] -1.8%

O=C(O)c1ccc(C(=O)C2CC(C(=O)O)CCC2S(=O)(=O)O)cc1 (stereo not given)
inactive: [1] -10.1% | [2] 11.8% | [3] -19.8% | [4] -30.6% | [5] -0.4% | [6] 17.1%

Cc1ccc(S(=O)(=O)C(C#N)(Cc2c[nH]c3ccccc23)Cc2c[nH]c3ccccc23)cc1
inactive: [1] 4.85% | [2] 9.25% | [3] -5.25% | [4] -16.2% | [5] 11.8% | [6] 6.5%

c1ccc(C(SN=C2CCCCC2)(c2ccccc2)c2ccccc2)cc1
inactive: [1] -4.35% | [2] -2.6% | [3] -25.6% | [4] 10.9% | [5] -1.2% | [6] -13.1%

NC(CCOCCP(=O)(O)CCC1C=CC=CC1)C(=O)O (stereo not given)
inactive: [1] -9.6% | [2] -31.7% | [3] -29.1% | [4] 5.6% | [5] -21.3% | [6] -19.9%

Cc1c(Cl)cccc1NC(=O)Sc1ccc(C(C)(C)C)cc1
inactive: [1] 21.1% | [2] 11.4% | [3] 12.5% | [4] 19.1% | [5] 11.4% | [6] 15.5%

Cc1cc(N(C)c2ccccc2)nc(N(C)c2ccccc2)n1
inactive: [1] -24.4% | [2] -16.6% | [3] -6.05% | [4] -14.6% | [5] -23.3% | [6] -61.5%

N=C(N)/N=C(/C=C/c1ccccc1)CC1OC(=O)c2ccccc21 (stereo not given)
inactive: [1] -6.95% | [2] -10.7% | [3] -22.6% | [4] -2.85% | [5] -28.8% | [6] -24.3%

O=C(CCCCCCCCC(=O)NO)NO
inactive: [1] -10.8% | [2] 0.45% | [3] -2.9% | [4] 4% | [5] -2.95% | [6] -2.5%
